Measured values reported in PubChem BioAssay (NCATS).
Where “and” joins values, the source holds several entries; their conditions need not be identical. Identical values can stand only once. Results filed as inconclusive are left out. Calls of active or inactive are those of the source. The call rests on the fitted dose curve; in most records, active means well fitted inhibition curve with a large enough effect; inconclusive means small, poorly fitted or top-dose-only effect; inactive means flat fitted curve, though single readings scatter. Where a SMILES comes first, the peptide text is derived from it. Bridges are numbered along the chain shown (N, C = ends). [ ]: non-standard residue; d: D form. Orn = NCCC[C@H](N)C(=O)O; Mpa = O=C(O)CCS

The compounds below were run on KB-3-1 (assay: Cytotoxic Profiling of Annotated Libraries Using Quantitative High-Throughput Screening (AID 1296008; further: nearly all actives have a fitted effect of over 60% in size)). Details: Five cell lines viability, CellTiter-Glo ATP luminescence, 48-72 h; max response: stronger effect = lower value.
Summary of the method: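 Cytotoxicity was measured as CellTiter-Glo ATP luminescence, read after 10 min at room temperature. Compound treatment of the cells lasted 48 or 72 hr at 37 degrees Celsius in a qHTS format.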
On the % scale 0 is the no-effect control and ±100 the full control effect.

Compound | max response
N[C@@H](C(=O)N[C@H]1C(=O)N2C(C(=O)O)=C(Cl)CC[C@H]12)c1ccccc1 | -8.22% (inactive)
O=S(O)CO | -16% (inactive)
C/C=C(/CC[C@@H](C)[C@H]1CC[C@H]2C3=CC[C@H]4[C@H](C)[C@@H](O)CC[C@]4(C)[C@H]3CC[C@]12C)C(C)C | -22.1% (inactive)
CN(C)CCOc1ccccc1Cc1ccccc1 (tested in a mixture with another compound) | 0.128% (inactive)
CS(=O)(=O)OCCCNCCCOS(C)(=O)=O | -5.57% (inactive)
CCCCCC(O)/C=C/C=O (stereo not given) | -19% (inactive)
O=C(O)c1cccc(/C=C2/C[C@@H]3[C@@H](/C=C/[C@@H](O)C4CCCCC4)[C@H](O)C[C@@H]3O2)c1 | -0.588% (inactive)
O=C1O[C@H]2[C@H](O)[C@@H]1OC(O)[C@H]2O (stereo not given in full) | -7.29% (inactive)
NC(=O)C[C@@H](N)C(=O)O | -17.1% (inactive)
NCCCC[C@H](NC(=O)[C@@H]1CCCN1C(=O)[C@@H]1CSSC[C@H](N)C(=O)N[C@@H](Cc2ccccc2)C(=O)N[C@@H](Cc2ccccc2)C(=O)N[C@@H](CCC(N)=O)C(=O)N[C@@H](CC(N)=O)C(=O)N1)C(=O)NCC(N)=O | -12.7% (inactive)
CCCCC(=O)O | -12.9% (inactive) and -9.7% (inactive)
O.O=C([O-])CC([S-])C(=O)[O-].[Au+].[Na+].[Na+] (stereo not given) | -7.82% (inactive)
COc1ccc(C2NC(=S)N3C(c4ccc(OC)c(OC)c4)NC(=S)N23)cc1OC (stereo not given) | -2.1% (inactive)
COc1cc2[nH]c(C)c(CCN3CCN(c4ccccc4)CC3)c2cc1OC | -9.43% (inactive)
CC(C(=O)O)c1ccc(C2CCCCC2)c2ccccc12 (stereo not given) | -20.6% (inactive)
CCOC(=O)COc1ccc2c(C)c(CCN(CC)CC)c(=O)oc2c1 | -7.36% (inactive)
CN1CC(O)c2cc(N=NC(N)=O)c(O)cc21 (stereo not given) | -10.6% (inactive)
O=C(O)CC(O)(CC(=O)O)C(=O)O | -1.69% (inactive)
CCC(=O)Oc1ccc2c(c1)CC[C@@H]1[C@@H]2CC[C@]2(C)[C@@H](OC(=O)CC)CC[C@@H]12 | -26.3% (inactive)
CC1(C)S[C@@H]2[C@H](NC(=O)[C@H](N)c3ccccc3)C(=O)N2[C@H]1C(=O)OCOC(=O)[C@@H]1N2C(=O)C[C@H]2S(=O)(=O)C1(C)C | -17% (inactive)

Compound | max response
Cn1nnnc1SCC1=C(C(=O)O)N2C(=O)[C@@H](NC(=O)[C@H](OC=O)c3ccccc3)[C@H]2SC1 | -7.31% (inactive)
O=C1C(c2[nH]c3ccc(S(=O)(=O)O)cc3c2O)=Nc2ccc(S(=O)(=O)O)cc21 | 3.94% (inactive) and -6.29% (inactive)
C=CS(=O)(=O)O | -7.41% (inactive)
COc1cc2c(c(OC)c1OC)-c1c(cc3c(c1OC)OCO3)C[C@@H](C)[C@](C)(O)C2 | 21.3% (inactive) and -4.33% (inactive)
CCOc1ccc(C[C@H]2NC(=O)CCSSC[C@@H](C(=O)N3CCC[C@H]3C(=O)N[C@@H](CCCN)C(=O)NCC(N)=O)NC(=O)[C@H](CC(N)=O)NC(=O)[C@H]([C@@H](C)O)NC(=O)[C@H]([C@@H](C)CC)NC2=O)cc1 ([Mpa][dY](Et)ITNCP[Orn]G-NH2; disulfide 1-6) | -2.06% (inactive)
C1CNCCN1 | -7.97% (inactive)
O=S(=O)(O)Oc1ccc(C(c2ccc(OS(=O)(=O)O)cc2)c2ccccn2)cc1 | -0.878% (inactive)
CS(=O)(=O)Nc1cc2occ(NC=O)c(=O)c2cc1Oc1ccccc1 | 1.81% (inactive)
O=C(O)[C@@H](O)[C@H](O)[C@H](O)[C@@H](O)C(=O)O (tested in a mixture with another compound) | -0.35% (inactive)
CN=C(NC)NCc1ccccc1 | -10.8% (inactive)
CC#CCC(C)[C@H](O)/C=C/[C@@H]1[C@H]2C/C(=C/CCCC(=O)O)C[C@H]2C[C@H]1O (stereo not given in full) | -19% (inactive)
NCCCC[C@H](NC(=O)[C@@H]1CCCN1C(=O)[C@@H]1CSSC[C@H](N)C(=O)N[C@@H](Cc2ccc(O)cc2)C(=O)N[C@@H](Cc2ccccc2)C(=O)N[C@@H](CCC(N)=O)C(=O)N[C@@H](CC(N)=O)C(=O)N1)C(=O)NCC(N)=O | 0.366% (inactive) and -14.6% (inactive)
CCOC(=O)Nc1ccc2c(c1)N(C(=O)CN(C)C)c1ccccc1CC2 | -13.4% (inactive)
C[N+](C)(CCCCCC[N+](C)(C)C1c2ccccc2-c2ccccc21)C1c2ccccc2-c2ccccc21 | -17.2% (inactive)
NCCC[C@H](N)C(=O)O | -6.2% (inactive)
CNC[C@@H]1CC[C@@H](N)[C@@H](O[C@H]2[C@H](O)[C@@H](O[C@H]3OC[C@](C)(O)[C@H](NC)[C@H]3O)[C@H](N)C[C@@H]2N)O1 | -26.6% (inactive)
CCCCc1cc2c(=O)c(C(=O)OC)c[nH]c2cc1OCc1ccccc1 | -10.6% (inactive)
NCCCC[C@H](NC(=O)[C@@H]1CCCN1C(=O)[C@@H]1CSSC[C@H](NC(=O)CNC(=O)CNC(=O)CN)C(=O)N[C@@H](Cc2ccc(O)cc2)C(=O)N[C@@H](Cc2ccccc2)C(=O)N[C@@H](CCC(N)=O)C(=O)N[C@@H](CC(N)=O)C(=O)N1)C(=O)NCC(N)=O (H-GGGCYFQNCPKG-NH2; disulfide 4-9) | -6.41% (inactive)
CC(CC(c1ccccc1)c1ccccc1)NC(C)(C)C (stereo not given) | -0.893% (inactive)
CC(=O)O[C@H]1CC[C@@]2(C)C(=CC[C@H]3[C@@H]4CC[C@H](C(C)=O)[C@@]4(C)CC[C@@H]32)C1 | 2.35% (inactive)
